Results: PubChem BioAssay (EPA / NIEHS)
Values joined by “and” are separate entries in the source; they are usually repeats but may differ in a detail not shown here. Identical values can stand only once. A structure can be active in one record and inactive in another. Active and inactive are the calls of the source. How the source made its calls: active means hit-call score of the fitted dose curve at least 0.9, where 1 is the maximum; inactive means score below 0.9.

Read-out: TIMP metallopeptidase inhibitor 1 (TIMP1), TIMP1 (gene 7076)
Assay: BSK_MyoF_TIMP1: BioMAP Diversity Plus: MyoF Assay for TIMP metallopeptidase inhibitor 1 (TIMP1) Biomarker Activity (AID 2284269)
Conditions: primary human lung fibroblasts
Procedure: BSK_MyoF is a cell-based, multiplexed-readout assay that uses lung fibroblasts, […], with measurements taken at 24 hours after chemical dosing in a microplate: 96-well plate.BSK_MyoF_TIMP1 is an assay component measured in the BSK_MyoF assay. It measures TIMP-1 antibody related to regulation of gene expression using ELISA technology.Data from the assay component BSK_MyoF_TIMP1 was analyzed at the endpoint, BSK_MyoF_TIMP1, in the positive analysis fitting direction relative to DMSO as the negative control and baseline of activity. Using a type of binding reporter, gain or loss-of-signal activity can be used to understand protein changes. To generalize the intended target to other relatable targets, this assay endpoint is annotated to the 'protease' intended target family, where the subfamily is 'matrix metalloproteinase'.
The levels of cell surface (or secreted, indicated by the prefix "s") biomarker endpoints were measured by ELISA. Overt cytotoxicity to cells in confluent adherent cultures (all systems other than the BT system) was assessed by measuring total protein levels using sulforhodamine B (SRB) staining in parallel cultures at the time of biomarker measurements, indicated as SRB endpoints. For proliferation assays for adherent cell types, individual cell types are cultured at sub-confluence and relative cell numbers quantified by SRB staining at time points optimized for each system (48 h: 3C and CASM3C systems; 72 h: BT and HDF3CGF systems; 96 h: SAg system). SRB was performed by staining cells with 0.1% SRB after fixation with 10% TCA and reading wells at 560 nm.Viability and proliferation of PBMC (T cells) was quantified by Alamar Blue reduction for the SAg and BT systems. For PBMC viability (referred to as PBMC Cytotoxicity within the assay endpoint names), cells were plated (75,000/well in a 96-well plate) and then chemical samples added for 1 h before addition of activators, SEB and TSST-1 (20 ng/mL final concentration each). Cells were incubated for 90 h. Then, Alamar Blue (20 uL/well) (Invitrogen, Cat DAL1100) was added for 6 h, and the plates were read with a fluorescence microplate reader at 546/580 nm (excitation/emission). For PBMC proliferation, cells were plated and activated as above but incubated for only 16 h prior to addition of Alamar Blue. Plates were read after 6 h.

SMILES | outcome | AC50
CCOP(=S)(NC(C)C)Oc1ccccc1C(=O)OC(C)C (centres undefined) | inactive | 
Cc1c([N+](=O)[O-])cc2c(c1[N+](=O)[O-])C(C)(C)CC2(C)C | inactive | 
O=S(=O)(F)C(F)(F)C(F)(F)C(F)(F)C(F)(F)C(F)(F)C(F)(F)C(F)(F)C(F)(F)F | inactive | 
FC(F)(F)C(F)(C(F)(F)F)C(F)(F)C(F)(F)CC1CO1 (centres undefined) | inactive | 
N#Cc1c(-c2ccc(Cl)cc2)[nH]c(C(F)(F)F)c1Br |  | 20 µM (active)
CC(C)Nc1ccc(Nc2ccccc2)cc1 |  | 20 µM (active)
N#Cc1cc([N+](=O)[O-])ccc1N | inactive | 
ClC(Cl)=C(c1ccc(Cl)cc1)c1ccccc1Cl |  | 5.76 µM (active)
C=CC(=O)OCC(CC)(COC(=O)C=C)COC(=O)C=C |  | 9.61 µM (active)
COC(=O)C(F)(F)C(F)(F)OC(F)(C(F)(F)F)C(F)(F)OC(F)=C(F)F (centres undefined) | inactive | 
c1ccc2c(c1)sc1ccccc12 | inactive | 
OCC(F)(F)OC(F)(F)C(F)(F)OC(F)(F)CO | inactive | 
O=C(O)C(F)(F)C(F)(F)C(=O)O | inactive | 
OCC(F)(F)OC(F)(F)C(F)(F)OC(F)(F)C(F)(F)OC(F)(F)F |  | 22.3 µM (active) and 27.8 µM (active)
CCOP(=S)(S)OCC | inactive | 
CCCCC(CC)COP(=O)(Oc1ccccc1)Oc1ccccc1 (centres undefined) |  | 6.48 µM (active)
CCCCOCCOP(=O)(OCCOCCCC)OCCOCCCC | inactive | 
CCOP(=S)(OCC)SCn1nnc2ccccc2c1=O | inactive | 
COP(=O)(O)OC | inactive | 

SMILES | outcome | AC50
CCOP(=S)(OCC)SCSc1ccc(Cl)cc1 | inactive | 
Nc1ccc([N+](=O)[O-])cc1Cl | inactive | 
COP(N)(=S)OC | inactive | 
Cc1ccc2c(c1N)C(=O)c1ccccc1C2=O | inactive | 
O=C(O)C(F)(F)OC(F)(F)C(F)(F)OC(F)(F)C(=O)O | inactive | 
CC(Cl)CN(C)C (centres undefined) | inactive | 
C=CC(=O)OCC(F)(F)C(F)F | inactive | 47.6 µM (active)
CCOP(=S)(OCC)SCS(=O)(=O)CC | inactive | 
O=C(O)C(F)(F)OC(F)(F)C(F)(F)OC(F)(F)F | inactive | 
O=c1ssc(Cl)c1Cl |  | 7.43 µM (active)
OCC(F)(F)OC(F)(F)C(F)(F)OC(F)(F)C(F)(F)OC(F)(F)CO | inactive | 
O=P(OCC(Br)CBr)(OCC(Br)CBr)OCC(Br)CBr (centres undefined) | inactive | 
O=C(O)C=CC(F)(C(F)(F)F)C(F)(F)F | inactive | 
O=C(O)C(F)(OC(F)(F)C(F)(F)C(F)(F)F)C(F)(F)F (centres undefined) | inactive | 
O=S1(=O)OCC2C(CO1)C1(Cl)C(Cl)=C(Cl)C2(Cl)C1(Cl)Cl (centres undefined) | inactive | 
CC(C)(C)c1ccccc1OP(=O)(Oc1ccccc1)Oc1ccccc1 |  | 26.8 µM (active)
NC(=O)C(F)(F)C(F)(F)F | inactive | 
CCCCC(CC)COC(=O)c1c(Br)c(Br)c(Br)c(Br)c1C(=O)OCC(CC)CCCC (centres undefined) | inactive | 
CC(O)C(F)(F)C(F)(F)F (centres undefined) | inactive | 
